Source: PubChem
GPT2 inh: GPT2 alanine aminotransferase inhibition; Q8TD30; Recombinant GPT2, coupled pyruvate oxidase/HRP Amplex Red fluorescence; Potency, µM (top dose mostly 57.7 µM), for the others: top-dose activity change, negative = inhibition, most hits filed as inhibitors; 100,000 compounds, 0.25% hits; note: potency is the fitted concentration of half-maximal effect; nearly all actives have a fitted effect of over 60% in size
Target sequence (Q8TD30 whole entry, looked up): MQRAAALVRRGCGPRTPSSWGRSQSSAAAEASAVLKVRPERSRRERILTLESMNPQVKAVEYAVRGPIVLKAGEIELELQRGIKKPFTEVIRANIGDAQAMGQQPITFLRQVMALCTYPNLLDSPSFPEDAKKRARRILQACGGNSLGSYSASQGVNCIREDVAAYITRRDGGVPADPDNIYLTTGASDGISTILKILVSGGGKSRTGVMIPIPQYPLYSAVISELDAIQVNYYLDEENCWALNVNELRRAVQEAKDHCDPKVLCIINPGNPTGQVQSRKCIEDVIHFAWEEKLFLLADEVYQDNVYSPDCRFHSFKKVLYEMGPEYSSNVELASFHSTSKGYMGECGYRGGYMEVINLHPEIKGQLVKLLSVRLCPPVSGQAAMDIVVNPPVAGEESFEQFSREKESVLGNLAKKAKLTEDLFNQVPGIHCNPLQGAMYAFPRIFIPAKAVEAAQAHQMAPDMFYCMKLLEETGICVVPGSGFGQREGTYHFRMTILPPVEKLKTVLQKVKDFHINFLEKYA
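Inhibition is scored from Amplex Red fluorescence generated when pyruvate oxidase and HRP act on pyruvate released by GPT2. Reactions contain 10ng/uL enzyme, 250uM a-KG and 2mM L-alanine and run 30 min at room temperature.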
HEK293 viab: counter-screen for SNCA expression inhibitors: cell viability | 150,000 compounds, 0.12% hits | HEK-293-SNCA-luc viability, GF-AFC fluorescence, 24 h | Potency, µM (titrated, usually from 57.1 µM), for the others: at the highest dose activity change, negative = cytotoxicity, most hits filed as cytotoxic;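 note: potency is the fitted concentration of half-maximal effect; 0% = DMSO-treated cells and -100% = medium-only wells without cells; nearly all actives have a fitted effect of over 30% in size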
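HEK-293-SNCA-luc cells (1500/well) plated 24 h, then exposed 24 h to a dilution series; GF-AFC added 30 min at 37C, fluorescence 405/540 nm; normalised to medium-only and DMSO wells, Hill fit.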
IP6K1 inh: IP6K1 kinase inhibition. 140,000 compounds, 0.81% hits. activity change, % (series mostly up to about 58 µM). IP6K1 kinase, ADP-Glo luminescence, 2 h; active compounds read low. Q92551; in the data active = activity change below about -25%
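ADP-Glo luminescence measures ADP made by human IP6K1 during a 2 h RT reaction with ATP/IP6 (mix at 1.3 mM/130 uM); top library doses 57.5 and 19.1 uM final.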
SNCA expr inhib: SNCA gene expression inhibition; HEK-293 SNCA-luciferase knock-in, luminescence, 24 h; Potency, µM (titrated, usually from 57.2 µM), inactives show at the highest dose activity change, negative = inhibition, hits mostly inhibitors; 140,000 compounds, 0.17% hits; AID 1671194;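 note: potency is the fitted concentration of half-maximal effect; plate controls were DMSO cells for no effect and cell-free wells for full effect; nearly all actives have a fitted effect of over 45% in size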
IP6K1 conf: confirmation of human IP6K1 inhibitors; shares compounds with IP6K1 inh; recombinant IP6K1 kinase, ADP-Glo luminescence, 2 h; Potency, µM (doses to about 49 µM), inactives show at the highest dose activity change, negative = inhibition, actives largely listed as inhibitors; 1,200 compounds, 13% hits; note: potency is the fitted concentration of half-maximal effect; nearly all actives have a fitted effect of over 65% in size
An asterisk follows results filed as active; ! = not confirmed by another sample; [ ] = remark or other dose. An excerpt weighted towards active compounds, which were near 1.1% of everything screened. Unless noted, calls come from the whole dose curve; as a rule, active = well fitted curve in the direction sought with a large enough effect; inconclusive = small, poorly fitted or top-dose-only effect, or another doubt; inactive = no such curve, though single readings can be large; an effect the other way counts as inactive or inconclusive. Unless noted, % is set by controls: 0 for no effect and ±100 for the full control effect.

What do the screens show for `O=C(NOCC1CC1)c1ccc(F)c(F)c1Nc1ccc(I)cc1Cl`?
GPT2 inh: 0%; HEK293 viab: -21%; IP6K1 inh: 11; SNCA expr inhib: -33%; IP6K1 conf: -14%

Results for Cc1nn(-c2ccccc2)c(OC(=O)c2ccc(Br)cc2)c1S(=O)(=O)c1ccccc1 ?
HEK293 viab: 7%; IP6K1 inh: -32*; SNCA expr inhib: -23%; IP6K1 conf: 28%

How did Cc1ccc(Cn2c(-c3ccccc3)nc3ccccc32)cc1 do in these assays?
HEK293 viab: 10%; IP6K1 inh: -27*; SNCA expr inhib: 24%; IP6K1 conf: -15%

How did COc1ccc(-c2cccc(C(=O)NCc3ccccc3Cl)c2)nn1 do in these assays?
IP6K1 inh: 12

What do the screens show for `NC[C@H](O)c1ccc(O)c(O)c1`?
GPT2 inh: 10µM*!; HEK293 viab: 5%; IP6K1 inh: -70*; SNCA expr inhib: 9%; IP6K1 conf: -19%

What do the screens show for `COc1ccc(OC)c([C@@H]2Nc3ccc(C(=O)O)cc3[C@@H]3C=CC[C@@H]32)c1`?
HEK293 viab: 5%; IP6K1 inh: -27*; SNCA expr inhib: 16%; IP6K1 conf: inconclusive

What do the screens show for `COc1ccc(F)cc1-c1cccc(C(=O)NCCNC(=O)Nc2ccccc2)c1`?
GPT2 inh: inactive; HEK293 viab: -18%; IP6K1 inh: -5; SNCA expr inhib: -22%

What do the screens show for `O=C(C1CCCN(C2CCN(c3ncnc4sccc34)CC2)C1)N1CCCC1` (stereo not given)?
GPT2 inh: -16%[11.5 µM]; HEK293 viab: -3%; IP6K1 inh: -28*; SNCA expr inhib: inconclusive; IP6K1 conf: -13%

How did CCOCCNC(=O)C1CCCN1Cc1cccc(-c2ccc(C)c(Cl)c2)c1 (stereo not given) do in these assays?
IP6K1 inh: 17

Results for COc1ccc(C(=O)Nc2ncc(-c3ccc(C(=O)O)cc3)s2)cc1 ?
GPT2 inh: 4%; HEK293 viab: -36%; IP6K1 inh: -17

What do the screens show for `O=c1c(-c2ccc(O)cc2)coc2cc(O[C@@H]3O[C@H](CO)[C@H](O)[C@H](O)[C@H]3O)ccc12`?
GPT2 inh: inactive; HEK293 viab: -17%; SNCA expr inhib: inconclusive

What do the screens show for `COc1ccc(-c2nc3ncccc3[nH]2)cc1`?
GPT2 inh: 0%[88.5 µM]; HEK293 viab: -17%[87.6 µM]; IP6K1 inh: -27*!; SNCA expr inhib: -26%[87.6 µM]; IP6K1 conf: inconclusive

What do the screens show for `COc1cccc(-c2cc(C(=O)N3CCC(Cc4ccccc4)CC3)c3cnn(C)c3n2)c1`?
IP6K1 inh: -9

Results for COc1ccccc1N1CCN(CCC(=O)N(C)Cc2ccccc2)CC1=O ?
GPT2 inh: inactive; HEK293 viab: -11%; IP6K1 inh: -2; SNCA expr inhib: -8%

Results for Cc1ccc(C(=O)NC2CCN(Cc3cccc(-c4cccc(C)c4)c3)CC2)cc1 ?
GPT2 inh: inactive; HEK293 viab: -12%; IP6K1 inh: -3; SNCA expr inhib: -25%

What do the screens show for `CCCOc1ccc(C2=NC(c3ccncc3)=Nc3ccc(C)cc3N2)cc1`?
HEK293 viab: -7%; IP6K1 inh: -10; SNCA expr inhib: -7%

How did CC(C)N(CCC(=O)c1ccc2ccccc2c1)Cc1ccccc1 do in these assays?
GPT2 inh: inconclusive; HEK293 viab: inconclusive; IP6K1 inh: -12; SNCA expr inhib: 8%; IP6K1 conf: 9.2µM*

Results for COCCNc1nc(NCc2cccc(Cl)c2)c2cnn(C)c2n1 ?
HEK293 viab: -19%; IP6K1 inh: -39*; SNCA expr inhib: -24%; IP6K1 conf: -7%

Results for Cc1noc2c(NC3CCC(O)CC3)cc(-c3ccc(F)cc3)nc12 (stereo not given) ?
GPT2 inh: 1%[88.5 µM]; HEK293 viab: 7%[87.6 µM]; IP6K1 inh: 1; SNCA expr inhib: 4%[87.6 µM]

Results for CCc1ccc(-n2c(=O)c3c4c(sc3n(Cc3ccc(F)cc3)c2=O)CCCC4)cc1 ?
HEK293 viab: 21%; IP6K1 inh: -28*; SNCA expr inhib: -6%; IP6K1 conf: -2%

How did Oc1ccc(/C=C/c2cc(O)cc(O)c2)cc1 do in these assays?
GPT2 inh: inactive; HEK293 viab: -12%; IP6K1 inh: -60*; SNCA expr inhib: inconclusive; IP6K1 conf: 9.2µM*

What do the screens show for `CCCCCNC(=O)[C@@H]1CCCN1c1ccnc2ccnn12`?
IP6K1 inh: -5

How did CCc1ccc(S(=O)(=O)c2cnc(SCC(=O)Nc3ccc(OC)cc3OC)[nH]c2=O)cc1 do in these assays?
HEK293 viab: 24%; IP6K1 inh: -28*; SNCA expr inhib: 7%; IP6K1 conf: inconclusive

How did O=C(Cc1[nH]nc2ccccc12)N[C@H](c1ccc2c(c1)CCO2)C1CC(O)C1 (stereo not given in full) do in these assays?
GPT2 inh: inactive[11.5 µM]; HEK293 viab: 2%; IP6K1 inh: -36*; SNCA expr inhib: 43%; IP6K1 conf: -7%

Results for OCCn1cc(-c2cnc3nnn(Cc4ccc5ncccc5c4)c3n2)cn1 ?
GPT2 inh: inconclusive; HEK293 viab: 0%; IP6K1 inh: -12; SNCA expr inhib: -7%; IP6K1 conf: -12%

Results for Fc1ccc(CNc2nc(-c3ccccc3C(F)(F)F)nc3ccccc23)cc1 ?
IP6K1 conf: -2%

How did c1ccc(-c2nc(-c3ccncc3)no2)c(OC2CCN(C3CCCC3)C2)c1 (stereo not given) do in these assays?
GPT2 inh: inactive; HEK293 viab: -9%; IP6K1 inh: -9; SNCA expr inhib: 10%

Results for COc1ccccc1-c1cc(C(=O)N(C)Cc2ccccc2)c2cnn(C)c2n1 ?
IP6K1 inh: 1

How did Cc1ccoc1C(=O)N1C[C@@H](CO)[C@H](c2ccccn2)C1 do in these assays?
GPT2 inh: -13%; HEK293 viab: -8%; IP6K1 inh: -40*; SNCA expr inhib: 21%; IP6K1 conf: 11%

Results for CCOC(=O)N1CCC(Nc2ccc(Cl)cc2N)CC1 ?
GPT2 inh: 8.9µM*; HEK293 viab: -32%[23.9 µM]; IP6K1 inh: -12; SNCA expr inhib: -39%[25.6 µM]

How did NC(=O)c1cccc(CC2CCN(C(=O)c3ccnc(-n4cnnc4)c3)C2)c1 (stereo not given) do in these assays?
GPT2 inh: inactive; HEK293 viab: -2%; IP6K1 inh: -27*; SNCA expr inhib: -10%; IP6K1 conf: -5%

What do the screens show for `Cc1ccc(OCc2nc(-c3ccc(C(=O)NCc4ccc(OC(C)C)cc4)cc3)oc2C)cc1`?
HEK293 viab: -3%; IP6K1 inh: -11; SNCA expr inhib: -24%
